# Data taken from PubChem BioAssay AID720519 (National Center for Advancing Translational Sciences (NCATS), 2013).
# Results filed as inconclusive are left out. Entries that show only a call come without a potency. Activity calls are given as the source filed them. Calls come from the whole dose curve; as a rule, active = well fitted activation curve with a large enough effect; inconclusive = small, poorly fitted or top-dose-only effect; inactive = flat fitted curve, though single readings scatter.
# Test: qHTS for Inhibitors of Cell Surface uPA Generation: Confirmatory Assay for Cherry-picked Compounds
# Outline: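 RAW 264.7 cells at 4000/well, incubated overnight, then treated with compounds. After 24 h at 37 C, viability was read by ATPlite luminescence. An increase in signal indicates blocked uPA-dependent LF entry.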
# Potency is the fitted concentration of half-maximal effect.
row,Structure (SMILES),Potency
1,COc1cc(C2NC(=O)NC(C)=C2C(=O)OCC2CCCCC2)ccc1O (centres undefined),inactive
2,Cn1c(=O)n(CC(=O)O)c(=O)c2c1nc1n2CCCN1CCc1ccccc1,inactive
3,COc1cc(CCC(=O)OCC(=O)Nc2ccc(C)cc2Br)cc(OC)c1OC,inactive
4,CC(=O)n1cc(/C=N/NC(=O)c2ccc([N+](=O)[O-])cc2)c2ccccc21,inactive
5,COCC(=O)N1CCC(n2nccc2NC(=O)c2ccccc2OC)CC1,inactive
6,Cc1ccc(CC2CC(=O)N(c3cc(C)ccc3C)C2=O)cc1 (centres undefined),inactive
7,CCCNC(=O)C1CCC(CNS(=O)(=O)c2ccc3c(c2)CC(C)N3C(C)=O)CC1 (centres undefined),inactive
8,CCN(CC)CCNC(=O)/C(=C/c1cn(CC)c2ccccc12)NC(=O)c1cc(OC)c(OC)c(OC)c1,inactive
9,COCCNC(=O)C(c1c[nH]c2ccccc12)N(C(=O)c1snc(C(N)=O)c1N)c1cccc(OC)c1 (centres undefined),inactive
10,Cn1cnc([N+](=O)[O-])c1Sc1ccc(Br)cc1,inactive
11,COc1ccc(-n2ncc3c(=O)n(CC(=O)NC(C)C)cnc32)cc1,inactive
12,CCOC(=O)c1ccccc1N=Cc1c(O)c2ccccc2oc1=O,inactive
13,CN1CC[C@]23c4ccccc4N[C@H]1[C@]21CCN(C)[C@H]3Nc2ccccc21,inactive
14,CSCC[C@H](NC(=O)[C@H](Cc1ccccc1)n1c(=O)[nH]c2ccccc2c1=O)C(=O)N1CCC[C@@H]1C(=O)O,inactive
15,CC(=O)c1c(C)n(-c2ccccc2Br)c2ccc(O)cc12,inactive
16,O=C(C1=C[C@H](c2ccccc2)C[C@H](OCCCCO)O1)N1CCN(Cc2ccc3c(c2)OCO3)CC1,inactive
17,COc1cc2c(OC(C)=O)c3c(c(-c4ccc5c(c4)OCO5)c2cc1OC)C(=O)OC3,2.33 µM (active)

row,Structure (SMILES),Potency
1,COc1ccc(C(=O)N[C@H](C(=O)NCc2cccs2)C(C)C)cc1,inactive
2,NC(=O)C1CCN(C(=O)c2cccc3ccccc23)CC1,inactive
3,Cn1c(SCC(=O)NNC(=O)c2ccc(Br)cc2)nnc1-c1cccnc1,inactive
4,COCCNC(=O)COCc1cc(-c2ccc3c(c2)OCO3)on1,inactive
5,COc1ccc(C(=O)c2sc(Nc3ccccc3)nc2N)cc1,inactive
6,CCOc1ccccc1C(=O)NC1CCN(CC(=O)Nc2cc(OC)ccc2OC)CC1,inactive
7,CC(=O)Oc1ccccc1C(=O)Nc1ccccc1C(=O)N1CCCC1,inactive
8,O=[N+]([O-])c1ccc(C[n+]2cccc(O)c2)cc1,inactive
9,CCN1CCCCC(=N/O)/C(=N/O)CCCC1,inactive
10,CCOc1cc(C(=O)OCC(=O)c2cc(C)n(CC3CCCO3)c2C)ccc1OCC(=O)N1CCOCC1 (centres undefined),inactive
11,Cc1nc(C(=O)N2CCC(n3nccc3NC(=O)Nc3ccccc3Cl)CC2)cs1,inactive
12,COc1ccc(-c2csc(NC(C)c3nc4cc(C(=O)NCCCO)ccc4n3Cc3ccc(C)cc3)n2)cc1 (centres undefined),inactive
13,Cc1cccc(-c2nc(CS(=O)CC(=O)NCc3cccs3)c(C)o2)c1 (centres undefined),inactive
14,OCC1CCCCN1CC(O)COC(c1ccc(F)cc1)c1ccc(F)cc1 (centres undefined),inactive
15,CC1CCCN(S(=O)(=O)c2cccc([N+](=O)[O-])c2)C1 (centres undefined),inactive
16,CC(Sc1nnc2ccccn12)C(=O)NCc1ccc2c(c1)OCO2 (centres undefined),inactive
17,O=C(NC1CCCC1)c1nc2c(nnn2Cc2ccccc2Cl)c(=O)[nH]1,inactive
